Screens deposited in PubChem by National Center for Advancing Translational Sciences (NCATS).
An excerpt weighted towards active compounds, which were near 10% of everything screened.
GPT2 inh – GPT2 alanine aminotransferase inhibition; Q8TD30; Recombinant GPT2, coupled pyruvate oxidase/HRP Amplex Red fluorescence; Potency, µM (series often up to 57.7 µM), hits mostly inhibitors; 0.25% of 100,000 active; note: nearly all actives have a fitted effect of over 60% in size
Target sequence (Q8TD30 whole entry, looked up): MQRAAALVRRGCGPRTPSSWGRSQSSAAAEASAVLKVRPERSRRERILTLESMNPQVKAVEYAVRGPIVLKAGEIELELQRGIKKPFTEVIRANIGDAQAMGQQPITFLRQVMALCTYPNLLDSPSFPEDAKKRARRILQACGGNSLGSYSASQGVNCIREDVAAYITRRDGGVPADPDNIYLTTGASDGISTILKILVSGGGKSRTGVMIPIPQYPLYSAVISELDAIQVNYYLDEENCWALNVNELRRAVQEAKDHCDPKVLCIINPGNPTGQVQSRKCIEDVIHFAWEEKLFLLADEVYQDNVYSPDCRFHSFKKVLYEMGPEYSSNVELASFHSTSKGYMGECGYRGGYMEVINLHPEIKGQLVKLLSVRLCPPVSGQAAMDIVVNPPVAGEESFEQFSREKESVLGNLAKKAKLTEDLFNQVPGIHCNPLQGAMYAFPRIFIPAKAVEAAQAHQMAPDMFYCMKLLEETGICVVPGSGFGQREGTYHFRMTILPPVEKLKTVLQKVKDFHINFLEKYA
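GPT2 10ng/uL, a-KG 250uM, L-Ala 2mM, HEPES pH7.5 + 0.0001% Tween; 30 min RT. Then Amplex mix (PO/HRP/ThPP), 30 min RT dark, fluorescence. AOA 50uM used as positive control.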
3T3 cytotox – cytotoxic compounds in NIH 3T3 cells. NIH 3T3 viability, CellTiter-Glo ATP luminescence, 48-72 h. Potency, µM (series often up to 96.7 µM), actives largely listed as inhibitors. AID 1345082. 4.3% of 94,000 active; note: nearly all actives have a fitted effect of over 55% in size
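Cells were seeded at 400 per well, treated with pin-transferred compound, and kept 48 or 72 hr at 37 °C before CellTiter-Glo addition and luminescence imaging of cellular ATP.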
FLuc inh – blocks purified firefly luciferase enzyme activity | Potency, µM (top dose mostly 115 µM), hits mostly inhibitors | purified P. pyralis luciferase, luminescence, biochemical | 2.5% of 76,000 active | P08659; note: nearly all actives have a fitted effect of over 65% in size
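Inhibitors were tested against purified firefly luciferase in a biochemical, low-substrate format (both substrates at 10uM) and luminescence measured with a CCD imager.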
hNpr1 antagonist – human Npr1 receptor antagonism; P16066; HEK293 hNpr1 GloSensor cGMP, ANP-stimulated luminescence; Potency, µM (top dose mostly 46.3 µM), hits mostly inhibitors; 1.6% of 76,000 active; AID 1347048; calls by dose curve; note: nearly all actives have a fitted effect of over 60% in size
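Compound pre-incubated 30 min at room temperature on GloSensor-loaded HEK293 cells stably carrying hNpr1 and the pGS-40F cGMP biosensor. Stimulation uses hNppA at 0.1 nM final; luminescence is taken at baseline and 20 min post-agonist.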
HEK293 tox – cytotoxic compounds in HEK 293 cells | 6.6% of 94,000 active | Potency, µM (titrated, usually from 115 µM), usual class: inhibitors | HEK 293 viability, ATP luminescence (CellTiter-Glo), 48-72 h | AID 1345083; note: nearly all actives have a fitted effect of over 60% in size
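HEK 293 cells seeded at 250 cells/well were exposed to compound for 48 or 72 hr at 37 degree Celsius. Viability taken as ATP content by CellTiter-Glo luminescence.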
Hits are given with their value; . = inactive; ? = inconclusive; / = no result shown. Unless noted, calls come from the whole dose curve; as a rule, active = well fitted curve in the direction sought with a large enough effect; inconclusive = small, poorly fitted or top-dose-only effect, or another doubt; inactive = no such curve, though single readings can be large; an effect the other way counts as inactive or inconclusive.

SMILES | GPT2 inh | 3T3 cytotox | FLuc inh | hNpr1 antagonist | HEK293 tox
O=C(NCc1cccs1)c1cc(-c2cccs2)c2cccn2n1 | . | ? | / | / | 50µM
Fc1cccc(-c2cnc(Nc3cncnc3)c3c2CCO3)c1 | . | . | . | . | ?
Cn1nccc1CN1CCCC2(CC(c3cccc(C(F)(F)F)c3)=NO2)C1 (centres undefined) | . | . | . | . | 45µM
COc1cc(Nc2nc(-c3cccc(OC)c3OC)no2)cc(OC)c1OC | . | ? | . | . | ?
C=CCNC1=C2C[C@@H](C)C[C@H](OC)[C@@H](O)[C@@H](C)C=C(C)[C@H](OC(N)=O)[C@@H](OC)C=CC=C(C)C(=O)NC(=CC1=O)C2=O | . | / | / | / | /
COC1=C(OC)C(=O)c2ccccc2C1=O | 2.8µM | / | / | / | /
COc1ccc2ccc(OCc3nc(C(=O)N4CCC(NC(C)=O)CC4)co3)cc2c1 | . | ? | . | . | ?
CC(=O)OC1CC2(C)C(CCC(C)C23Cc2c(O)cc(CO)c(C=O)c2O3)C(C)(C)C1O (centres undefined) | . | / | / | / | /
CC1(c2ccccc2)N(Cc2ccccc2)C(=O)OC12CCN(Cc1c[nH]c3ccccc13)CC2 (centres undefined) | . | 22µM | . | ? | 28µM
COC1CCOC2(CCN(C(=O)Cc3cccc(F)c3)CC2)C1 (centres undefined) | . | . | . | . | .
CC(C)c1ccc(OCC(=O)c2ccc3c(c2)N(CCCC(=O)N2CCOCC2)C(=O)CO3)cc1 | . | 31.6µM | ? | . | 31.6µM
C=CCOCC(O)CN1CCC(=O)N(Cc2ccco2)Cc2c1ccc(OC)c2OCC=C (centres undefined) | / | . | / | / | ?
COc1cccc(NC(=O)c2ccnc(-c3nnc4ccc(N5CCN(C)CC5)nn34)c2)c1 | . | . | . | . | ?
COc1ccc(NC(=O)C[C@@H]2C[C@@H](C(C)C)[C@H](CC#N)C=C2C)cn1 | . | 79µM | . | . | 89µM
COCCC(=O)N1CCC2(CC1)C(=O)N(C)c1ccccc12 | . | ? | . | . | .
O=C(C1CCN(c2nccc(Nc3ccccc3Cl)n2)CC1)N1CCC(Cc2ccccc2)CC1 | . | ? | / | / | 25µM
CCN1c2cc(C(=O)Nc3ccc(-n4ccnc4)cc3)ccc2C(=O)N2CCCCCC21 (centres undefined) | . | 11µM | . | . | ?
CN(C)c1ccc(-c2nnc([C@H]3CCN(C4CCC4)C3)o2)cc1 | . | . | 71µM | . | .
O=C(Nc1ccccc1)c1cnc(-c2ccc(F)cc2)nc1-c1ccncc1 | . | ? | . | . | .
O=C(c1cccc(F)c1)N1CCCC(c2noc(COc3ccccc3F)n2)C1 (centres undefined) | . | ? | . | . | 71µM
CC1=C[C@@H](CN2CCN(c3ccc(F)cc3)CC2)[C@H](C(C)C)C[C@H]1Cc1nnc(-c2cncn2C)o1 | . | ? | . | . | 22.4µM
COc1ccc(-c2ccccc2C(=O)NC2CC2)nn1 | / | . | / | / | .
CC(=O)N1CCN(c2nc3c(s2)CC(C(=O)NCc2cc(F)cc(F)c2)CC3)CC1 (centres undefined) | . | . | . | . | ?
COc1cccc(-c2cc3c(=O)n(CCNC(=O)c4cc(C)cc(C)c4)ccn3n2)c1 | . | . | ? | . | .
COc1ccc(NC(=O)N2CC(Oc3ccc(-c4nc(-c5ccccc5)no4)cc3)C2)cc1 | . | . | 1.41µM | . | ?
CC(C)NC(=O)c1cc(C(C)(C)C)c2cccn2n1 | . | . | / | / | .
COc1ccc(NC(=O)[C@@H]2C[C@H](c3ccc(F)cc3)N(Cc3csc(C)n3)C2)c(C)c1 | . | 71µM | . | . | 89µM
